Data taken from paper PMC5540273 (PLoS ONE, 2017).

Experiments:
Settings in all cases: concentration: 1 μM,replicates: in singlicate; n = 1
WNK1 = tested on: WNK1
WNK2 = tested on: WNK2
WNK3 = tested on: WNK3
WNK4 = tested on: WNK4
YANK1 = tested on: T1, YANK1
T1 construct: gene STK32A

YANK2 = tested on: T2, YANK2
T2 construct: gene STK32B

YANK3 = tested on: T3, YANK3
T3 construct: gene STK32C

YES = tested on: T4, YES
T4 construct: gene YES1

YSK1 = tested on: T5, YSK1
T5 construct: gene STK25

YSK4 = tested on: T6, YSK4
T6 construct: gene MAP3K19
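Note: KINOMEscan kinase panel screen.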

Structure (SMILES) | %Inh (WNK1) | %Inh (WNK2) | %Inh (WNK3) | %Inh (WNK4) | %Inh (YANK1) | %Inh (YANK2) | %Inh (YANK3) | %Inh (YES) | %Inh (YSK1) | %Inh (YSK4)
O=C(NCC1CC1)c1ccc(-c2cc(C(=O)NC3CC3)ccc2F)cc1 [GW810445] | 0% | 24% | 11% | 10% | 0% | 0% | 0% | 0% | 3% | 6%
O=c1[nH]cc(-c2ccc(O)cc2)c2sc(-c3ccncc3)cc12 [GSK1033723] | 1% | 26% | 18% | 10% | 10% | 0% | 14% | 5% | 0% | 98.8%
COC(=O)c1cccc(NC(=O)NC2CCN(c3ccnc(NCc4ccc(F)cc4)n3)CC2)c1 [GSK1379860] | 10% | 9% | 18% | 31% | 0% | 0% | 0% | 8% | 0% | 9%
Cc1cccc2c(-c3ccncc3)c(-c3ccc(F)cc3)nn12.Cl [GW461487] | 0% | 0% | 13% | 0% | 27% | 8% | 22% | 11% | 11% | 0%
COc1cccc(C2=C(Nc3cccc(Cl)c3)C(=O)NC2=O)c1 [SB-341556] | 20% | 29% | 19% | 0% | 5% | 0% | 11% | 17% | 0% | 38%
Cc1nnc(-c2ccc3occ(-c4ccc(S(C)=O)cc4)c3n2)o1 (stereo not shown) | 0% | 0% | 0% | 0% | 0% | 0% | 16% | 0% | 7% | 0%
O=C(Nc1n[nH]c2cc(-c3ccco3)ccc12)C1CC1 [SB-737447] | 0% | 0% | 0% | 0% | 0% | 0% | 0% | 0% | 0% | 96.2%
